activity, negative = inhibition and AC50 data for 47 compounds are collected here from PubChem BioAssay AID1851 (National Center for Advancing Translational Sciences (NCATS), 2009).

Hit rate of the full screen: of about 16,000 compounds, about 5,100 (32%) were called active. Inconclusive results (about 25%) are left out. The list shows a part of the results. Unmarked numbers belong to inactive results. Calls come from the whole dose curve; as a rule, active = well fitted curve in the direction sought with a large enough effect; inconclusive = small, poorly fitted or top-dose-only effect, or effect the other way; inactive = no such curve, though single readings can be large or run the other way.
% is set by controls: 0 for no effect and ±100 for the full control effect.

In the experiment the target is Cytochrome P450 3A4 (Homo sapiens) (UniProt P08684). The experiment in a line: Cytochrome panel assay with activity outcomes. As to conditions: recombinant CYP, pro-luciferin dealkylation, luminescence, p450-cyp3a4; series mostly up to 57.1 µM.
Chain of Cytochrome P450 3A4 (Homo sapiens) (P08684 whole entry, looked up): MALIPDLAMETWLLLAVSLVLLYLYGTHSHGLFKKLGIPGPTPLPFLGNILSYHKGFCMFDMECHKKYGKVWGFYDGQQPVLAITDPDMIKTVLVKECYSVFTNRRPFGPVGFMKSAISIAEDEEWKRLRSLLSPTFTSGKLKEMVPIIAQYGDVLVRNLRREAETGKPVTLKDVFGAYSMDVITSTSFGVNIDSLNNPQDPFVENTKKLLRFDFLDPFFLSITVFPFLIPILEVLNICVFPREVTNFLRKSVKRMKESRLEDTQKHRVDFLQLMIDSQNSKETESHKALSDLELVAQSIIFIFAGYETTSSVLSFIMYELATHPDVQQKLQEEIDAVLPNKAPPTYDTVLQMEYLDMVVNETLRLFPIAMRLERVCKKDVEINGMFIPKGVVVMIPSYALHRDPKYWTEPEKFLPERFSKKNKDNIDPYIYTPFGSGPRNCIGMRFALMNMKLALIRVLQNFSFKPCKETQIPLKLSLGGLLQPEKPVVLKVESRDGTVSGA
In the case of `O=C(O)C[C@H]1NCc2cc3ccccc3nc21`, the activity, negative = inhibition was -6.42% [at 11.4 µM].
Still for that read-out and setting: to `C=C1[C@@H]2C[C@@]3([C@H]1O)[C@H]1C[C@@H]4[C@@]5(C)CC[C@H](O)[C@]4([C@H]1N(CC)C5)[C@H]3C[C@H]2O` belongs “inactive”.
Same read-out and setting: to `C[C@@H](COc1ccccc1)N(CCCl)Cc1ccccc1` belongs -18.7% [at 25.6 µM].
On the same count and under the same terms, then `CC(=O)N1CCC2(CC1)CC(=O)c1cc(OCC(=O)N3CCN(C)CC3)ccc1O2`, with “inactive”; and `Cn1c(O)c(C(c2ccccn2)c2c(O)n(C)c(=S)[nH]c2=O)c(=O)[nH]c1=S`, with “inactive”.
Usually AC50 stands for the concentration at which the activity in the assay is half-maximal. Take `COc1cc(CNC(=O)CCCC/C=C\C(C)C)ccc1O`: the AC50 is 3.98 µM (active).
On to `Cc1ccc(N(C)C(=O)Oc2cccc3ccc(C)nc23)cc1`, for which the AC50 is 15.8 µM (active).
`COCCNC(=S)NC1CC2CCCC(C1)N2Cc1cccs1` (configuration not stated): the activity, negative = inhibition result is “inactive”.
Still for that read-out and setting: to `O=C(O)[C@@H](O)[C@@H](O)[C@@H]1[O][Sb][O][C@@H]1CO` belongs -1.25% [at 11.4 µM].
With `O=C1CC[C@@]2(O)[C@H]3Cc4ccc(O)c5c4[C@@]2(CCN3CC2CC2)[C@@H]1O5`, the activity, negative = inhibition entry was “inactive”.
On the same count and under the same terms, then `CC[N+](CC)(CC)CCOc1cccc(OCC[N+](CC)(CC)CC)c1OCC[N+](CC)(CC)CC`, with “inactive”.
For `C=CCN1C(=O)c2ccccc2Sc2ccc(C(=O)N3CCC4(CC3)OCCO4)cc21`, the AC50 was 3.98 µM (active).
As for `CC(C)(C)NC[C@H](O)c1ccccc1Cl`, the activity, negative = inhibition entry is “inactive”.
With `c1cncc([C@@H]2CCCCN2)c1`, the activity, negative = inhibition result is “inactive”.
As to `Nc1ccc(CCN2CCN(c3cccc(C(F)(F)F)c3)CC2)cc1`, the AC50 was 7.94 µM (active).
Regarding `C=CCN1CCC2(C)c3cc(O)ccc3C[C@H]1[C@H]2C`, the activity, negative = inhibition entry was “inactive”.
Turning to `COc1ccc(CNC(=O)/C=C\c2ccc3[nH]cc(CCN(C)C)c3c2)cc1`, the AC50 was 15.8 µM (active).
Same read-out and setting: to `Cn1c(O)c(C(c2ccccn2)c2c(O)n(C)c(=S)n(C)c2=O)c(=O)n(C)c1=S` belongs 0.794 µM (active).
Take `C[N+]1([O-])[C@@H]2CC[C@H]1CC(OC(=O)[C@@H](CO)c1ccccc1)C2` (some centres not stated): the activity, negative = inhibition result is “inactive”.
On the same count and under the same terms, to `c1ccc(C2CC2)c(OCC2=NCCN2)c1` belongs “inactive”; to `COc1cc2c(cc1OC)[C@H](C)NCC2`, “inactive”.
For `NCCc1ccc(S(=O)(=O)F)cc1`, the activity, negative = inhibition result is “inactive”.
As to `O=C(O)CCCc1ccc(N(CCCl)CCCl)cc1`, the activity, negative = inhibition result was “inactive”.
Same read-out and setting: to `COC(=O)[C@@H]1[C@@H]2C[C@H]3c4[nH]c5cc(OC)ccc5c4CCN3C[C@@H]2C[C@H](OC(=O)/C=C\c2cc(OC)c(OC)c(OC)c2)[C@H]1OC` belongs “inactive”; to `C[C@H](N)Cc1c[nH]c2ccc(O)cc12`, “inactive”.
On the same count and under the same terms, then `CNC[C@H](O)c1ccc(O)c(OC)c1`, with “inactive”.
Turning to `N/C(=N\N=C/c1ccc(-c2ccc(O)c(C(=O)O)c2)o1)N[N+](=O)[O-]`, the activity, negative = inhibition entry was “inactive”.
Still for that read-out and setting: then `CCN1C[C@]2(C)CC[C@H](O)[C@@]34[C@@H]5CC6[C@@H](OC)C[C@@](O)([C@@H]5[C@@H]6O)[C@H](C[C@@H]23)[C@H]14`, with -7.01% [at 25.6 µM].
On to `COc1ccc(C2NCc3ccc4c(c3-n3cccc32)OCO4)cc1OC` (configuration not stated), for which the concentration at half-maximal activity (AC50) was 5.01 µM (active).
Same read-out and setting: then `CC(C)CN1CCCC2(CCN(C(=O)c3ccncc3)CC2)C1`, with 12.6 µM (active).
Take `C[N+]1([O-])[C@@H]2CC(OC(=O)[C@@H](CO)c3ccccc3)C[C@@H]1[C@H]1O[C@H]12` (some centres not stated): the activity, negative = inhibition result was “inactive”.
On the same count and under the same terms, to `Cc1ccc(S(=O)(=O)O[C@H]2CN3CCC2CC3)cc1` belongs -7.01% [at 11.4 µM]; to `OC(Cn1c2ccccc2c2ccccc21)C[n+]1ccccc1` (configuration not stated), -1.96% [at 2.29 µM].
As to `CO[C@H]1C=C2CCN(C)[C@@H]2[C@@H]2c3cc4c(cc3C(=O)O[C@H]21)OCO4`, the activity, negative = inhibition result is “inactive”.
Take `CCCc1nc2ccccc2c(=O)n1-c1ccc(OC)cc1`: the AC50 is 15.8 µM (active).
As for `Cc1sc2c(c1C)C(c1ccc(C(C)(C)C)cc1)=NCC(=O)N2CC(=O)Nc1nccs1`, the half-maximal activity concentration (AC50) is 7.94 µM (active).
Regarding `CC1=C(C)[N+](=O)C2(O)CCCCC2(C)N1[O-]` (configuration not stated), the activity, negative = inhibition entry was “inactive”.
Regarding `COC(=O)C[C@](O)(CCCC(C)(C)O)C(=O)O[C@@H]1C(OC)=C[C@]23CCCN2CCc2cc4c(cc2[C@H]13)OCO4`, the AC50 is 12.6 µM (active).
Regarding `O=S(=O)(NCCO)c1cc[c]([Sb](=[O])([OH])[OH])cc1`, the activity, negative = inhibition is 9.57% [at 11.4 µM].
The same measure, in the same setting: then `C1CCc2nnnn2CC1`, with “inactive”; and `C[C@H](N)[C@@H](O)c1ccccc1`, with “inactive”; and `C[C@]12CC[C@H](O)C[C@@H]1CC[C@H]1[C@H]2CC[C@]2(C)C(=O)CC[C@@H]12`, with “inactive”.
Regarding `Cc1cc(NC(=O)CCC(=O)N2CCC3(CC2)OCCO3)no1`, the activity, negative = inhibition entry was “inactive”.
Same read-out and setting: to `N[C@H](CCCCCP(=O)(O)O)C(=O)O` belongs “inactive”.
Take `CC(C)C[C@H](NP(=O)(O)O[C@@H]1O[C@@H](C)[C@@H](O)[C@@H](O)[C@H]1O)C(=O)N[C@@H](Cc1c[nH]c2ccccc12)C(=O)O`: the activity, negative = inhibition entry is “inactive”.
The same measure, in the same setting: then `COc1ccc(C[C@@H]2NC[C@H](O)[C@@H]2OC(C)=O)cc1`, with “inactive”; and `CC(C)[N+](C)(CCC(C(N)=O)(c1ccccc1)c1ccccc1)C(C)C`, with “inactive”.
